Reference: PubChem BioAssay AID1159580 (chemical genetic matrix, 2015)
Values joined by “and” are separate entries in the source; they are usually repeats but may differ in a detail not shown here. Equal entries are not always repeated. About 2,000 (36%) of roughly 5,500 compounds were called active. Inconclusive results (about 18%) are left out. Cut-off read from the data, not from the text of the source: active = normalized growth mostly below about 0.91 (no sharp cut-off); inconclusive = no clear call, values can overlap the other calls; inactive = mostly above about 0.92. Some of the results follow.

Experiment: chemical genetic growth profiling, strain panel (AID 1159580);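 note: tested at 20 µM; growth read once vehicle control cultures reached saturation at 30 °C; 1 = growth at the plate median or of vehicle wells; lower values mean less growth of the strain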
Details: S. cerevisiae deletion strains, growth OD

Measured: normalized growth

C=CCSCC1Nc2cc(Cl)c(S(N)(=O)=O)cc2S(=O)(=O)N1 (configuration not stated)
inactive: locus YAL013W, strain DEP1, active compounds read low 1.01 | locus YAL021C, strain ccr4, active compounds read low 0.994 | locus YAL026C, strain drs2, active compounds read low 1.01 | locus YAL030W, strain snc1, active compounds read low 1 | locus YBL061C, strain skt5, active compounds read low 1 | locus YBR009C, strain hhf1, active compounds read low 0.995 | locus YBR021W, strain FUR4, active compounds read low 0.991 | locus YBR023C, strain chs3, active compounds read low 1 | locus YBR171W, strain sec66, active compounds read low 1.01 | locus YBR229C, strain ROT2, active compounds read low 1.01 | locus YBR231C, strain swc5, active compounds read low 0.985 | locus YBR279W, strain paf1, active compounds read low 1 | locus YCL011C, strain gbp2, active compounds read low 1 | locus YCL016C, strain dcc1, active compounds read low 0.993 | locus YCL029C, strain bik1, active compounds read low 1.02 | locus YCL061C, strain MRC1, active compounds read low 1 | locus YCL069W, strain vba3, active compounds read low 0.999 | locus YCR088W, strain abp1, active compounds read low 1 | locus YDL005C, strain med2, active compounds read low 0.997 | locus YDL035C, strain GPR1, active compounds read low 1.01 | locus YDL040C, strain nat1, active compounds read low 1 | locus YDL074C, strain BRE1, active compounds read low 1.01 | locus YDL101C, strain DUN1, active compounds read low 1.01 | locus YDL134C, strain PPH21, active compounds read low 1.01 | locus YDL185W, strain tfp1, active compounds read low 1.02 | locus YDL192W, strain arf1, active compounds read low 1.02 | locus YDR001C, strain nth1, active compounds read low 1 | locus YDR069C, strain doa4, active compounds read low 0.997 | locus YDR101C, strain arx1, active compounds read low 1.01 | locus YDR137W, strain rgp1, active compounds read low 1 | locus YDR150W, strain NUM1, active compounds read low 1.01 | locus YDR159W, strain sac3, active compounds read low 0.981 | locus YDR162C, strain NBP2, active compounds read low 1.02 | locus YDR195W, strain ref2 1 | locus YDR297W, strain sur2, active compounds read low 1 | locus YDR318W, strain mcm21, active compounds read low 1.02 | locus YDR334W, strain swr1, active compounds read low 1 | locus YDR335W, strain msn5, active compounds read low 1.01 | locus YDR388W, active compounds read low 1.02 | locus YDR392W, strain spt3, active compounds read low 0.939 | locus YDR502C, strain sam2, active compounds read low 1.03 | locus YEL003W, strain gim4, active compounds read low 1 | locus YEL037C, strain rad23, active compounds read low 1 | locus YEL061C, strain CIN8 (second series), active compounds read low 0.997 | locus YEL061C, strain CIN8, active compounds read low 1 | locus YER015W, strain faa2, active compounds read low 1 | locus YER016W, strain bim1, active compounds read low 1 | locus YER110C, active compounds read low 1.03 | locus YER111C, strain swi4, active compounds read low 1 | locus YER155C, strain BEM2 (second series), active compounds read low 1 | locus YER155C, strain BEM2, active compounds read low 1 | locus YER167W, strain BCK2, active compounds read low 1 | locus YFR010W, strain ubp6, active compounds read low 1.01 | locus YGL078C, strain dbp3, active compounds read low 1.03 | locus YGL086W, strain mad1, active compounds read low 1.01 | locus YGL167C, strain pmr1, active compounds read low 1 | locus YGL173C, strain kem1, active compounds read low 1 | locus YGL227W, strain vid30, active compounds read low 0.99 | locus YGL240W, strain doc1, active compounds read low 0.992 | locus YGL248W, strain PDE1, active compounds read low 1.01 | locus YGL253W, strain hxk2, active compounds read low 0.992 | locus YGR078C, strain PAC10, active compounds read low 1 | locus YGR135W, strain pre9, active compounds read low 1.01 | locus YGR229C, strain SMI1, active compounds read low 1.01 | locus YGR252W, strain gcn5, active compounds read low 1.06 | locus YHR013C, strain ard1, active compounds read low 0.988 | locus YHR027C, strain rpn1, active compounds read low 1.01 | locus YHR030C, strain SLT2, active compounds read low 1 and 1.06 | locus YHR079C, strain IRE1 (second series), active compounds read low 1.02 | locus YHR079C, strain IRE1, active compounds read low 1.06 | locus YHR094C, strain hxt1, active compounds read low 1.02 | locus YHR129C, strain ARP1, active compounds read low 1.02 | locus YHR142W, strain chs7, active compounds read low 0.988 | locus YHR200W, strain rpn10, active compounds read low 1.03 | locus YIL066C, strain RNR3, active compounds read low 1 | locus YIL073C, strain SPO22, active compounds read low 1.08 | locus YIL125W, strain kgd1, active compounds read low 1.02 | locus YIR030C, strain dcg1, active compounds read low 1.03 | locus YJL092W, strain hpr5, active compounds read low 0.995 | locus YJL095W, strain BCK1 (second series), active compounds read low 0.994 | locus YJL095W, strain BCK1, active compounds read low 1 and 1.06 | locus YJL115W, strain asf1, active compounds read low 1 | locus YJL129C, strain trk1, active compounds read low 0.989 | locus YJL134W, strain LCB3, active compounds read low 1.01 | locus YJL154C, strain vps35, active compounds read low 0.999 | locus YJL164C, strain tpk1, active compounds read low 1.01 | locus YJL166W, strain qcr8, active compounds read low 0.998 | locus YJL168C, strain set2, active compounds read low 1.03 | locus YJL187C, strain SWE1 (second series), active compounds read low 1.01 | locus YJL187C, strain SWE1, active compounds read low 1 | locus YJR043C, strain POL32, active compounds read low 1 | locus YJR066W, strain TOR1, active compounds read low 0.991
